Reference: PubChem BioAssay AID651791 (National Center for Advancing Translational Sciences (NCATS), 2012)
Records with an inconclusive call do not appear. Calls of active or inactive are those of the source. Calls come from the whole dose curve; as a rule, active = well fitted inhibition curve with a large enough effect; inconclusive = small, poorly fitted or top-dose-only effect; inactive = no such curve, though single readings can be large or run the other way.

test: InCell qHTS Assay for Inhibitors of the mTORC1 Signaling Pathway in MEF (Tsc2-/-, p53-/-) Cells: Hit Validation; settings: phospho-rpS6 immunofluorescence, 24 h; activity change, negative = inhibition: at 38.3 µM (top of the series);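 note: phospho-S6 Ser235/236 signal normalized to propidium iodide cell count per well; nearly all actives have a fitted effect of over 75% in size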
Potency is the fitted concentration of half-maximal effect.

In order of rising activity change, negative = inhibition:
1. CCOC(=O)N1CCN(Cc2nc3cc(NC(=O)CC)ccc3n2C(C)C)CC1  -100%
2. CCOC(=O)c1cnc2ccc(OCC)cc2c1NCCc1ccc(OC)c(OC)c1  -100%
3. CC1CCCN(CCCNC(=O)c2ccc3c(c2)N(Cc2ccc(Cl)cc2)C(=O)c2ccccc2S3(=O)=O)C1 (stereo unspecified)  -100%
4. COCCCNc1ncnc2c1cnn2-c1ccc(F)cc1  -100%
5. COc1ccc(S(=O)(=O)NCCc2csc3nc(-c4ccc(Cl)cc4)nn23)cc1C  -100%
6. CC(=O)Nc1ccc2nc(-c3cc(C)ccc3C)[nH]c2c1  -100%
7. CC(=O)N1CCCc2cc(S(=O)(=O)N(Cc3ccccc3)C(C)C)ccc21  -100%
8. COc1ccc(Oc2nc3c(C)cccn3c(=O)c2/C=C(\C#N)c2nc3ccccc3[nH]2)cc1  -100%
9. Cc1ccc(-c2nnc(Nc3ccc(O)cc3)c3ccccc23)cc1S(=O)(=O)N1CCCCC1  -100%
10. COc1ccc(N2CCN(C(=O)C(C)n3nc(C)c4sc5ccccc5c4c3=O)CC2)cc1 (stereo unspecified)  -100%
11. COc1ccc(CCN2C(=O)c3[nH]nc(-c4ccccc4O)c3C2c2ccc(OC)c(OC)c2)cc1 (stereo unspecified)  -100%
12. Cc1c(Cl)cccc1NC(=O)c1oc2ccc(S(=O)(=O)N3CCC4(CC3)OCCO4)cc2c1C  -22.5%
13. CCC(=O)C1=C(c2ccc(F)cc2)N(C(=O)CC)n2cnnc2S1  -21.8%
14. O=C1c2[nH]nc(-c3ccccc3O)c2C(c2ccc(Cl)cc2)N1CCc1ccccc1 (stereo unspecified)  -21.4%
15. CCOc1cccc(C2CC(=O)Nc3cc4c(cc32)OCCO4)c1 (stereo unspecified)  -14.6%

In the case of `CCCCS(=O)(=O)c1oc(-c2ccc(F)cc2)nc1S(=O)(=O)c1ccc(C)cc1`, the Potency is reported as 5.85 µM (active).
